Hits are enriched below; roughly 2.4% of the tested compounds scored in any of these assays.
POLB inh = qHTS Assay for Inhibitors of DNA Polymerase Beta. actives 1.3% (n = 340,000). P06746. Potency, µM (highest dose often 114 µM), for the others: at the top dose activity change, negative = inhibition, most hits filed as inhibitors. AID 485314, 2010. Pol beta primer extension/strand displacement, fluorescence kinetic; also: % is scaled to controls: 0 for no effect and ±100 for the full control effect
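Homogeneous kinetic assay of primer extension and strand displacement by 10 nM Pol beta, preincubated 15 min at room temperature with compound before 50 nM substrate (final) was added. Read at 0 and 10 min; four-parameter Hill fit.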
POLK inh = qHTS for Inhibitors of Polymerase Kappa | DNA polymerase kappa (Homo sapiens), Q9UBT6 | purified Pol kappa, fluorescent DNA synthesis assay, 10 min | Potency, µM (doses to about 107 µM), for the others: at the top dose activity, negative = inhibition, actives largely listed as inhibitors | actives 0.53% (n = 400,000) | AID 588579, 2011; also: % is scaled to controls: 0 for no effect and ±100 for the full control effect
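First, compounds were pin-transferred onto 10 nM Pol kappa. After 15 min at room temperature, substrate was added to 50 nM final. Fluorescence was then measured kinetically at 0 and 10 min.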
WRN inhibitor = qHTS for Inhibitors of WRN Helicase | Bifunctional 3'-5' exonuclease/ATP-dependent helicase WRN (Homo sapiens), Q14191 | AID 651768, 2012 | WRN helicase unwinding, fluorescent forked duplex, kinetic | actives 0.46% (n = 360,000) | Potency, µM (top dose mostly 114 µM), for the others: at the top dose activity change, negative = inhibition, most hits filed as inhibitors; also: % is scaled to controls: 0 for no effect and ±100 for the full control effect; nearly all actives have a fitted effect of over 55% in size
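Enzyme (20 nM final) and test compound sit together 15 min at room temperature before substrate addition. Substrate is a single-forked duplex oligonucleotide (100 nM) labelled with fluorophore and quencher, with 2 mM ATP; helicase unwinding raises red fluorescence, read kinetically.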
FEN1 inh = qHTS Assay for the Inhibitors of Human Flap endonuclease 1 (FEN1); Potency, µM (doses to about 114 µM), inactives show top-dose activity change, negative = inhibition, hits mostly inhibitors; Recombinant FEN1 flap cleavage, fluorescence, 15 min; actives 0.35% (n = 390,000); also: % is scaled to controls: 0 for no effect and ±100 for the full control effect; nearly all actives have a fitted effect of over 65% in size
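In this screen, 50 nM flap DNA substrate was added to 10 nM FEN1 pretreated with compound for 15 min at room temperature; cleavage was followed with reads at 0 and 15 min, and Hill fitting gave concentration–response parameters.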
Pol eta inh = qHTS for Inhibitors of Polymerase Eta. Potency, µM (doses to about 114 µM), for inactives: at the highest dose activity change, negative = inhibition, most hits filed as inhibitors. actives 1.2% (n = 390,000). recombinant Pol eta, fluorescent DNA replication assay. AID 588591, 2011; also: % is scaled to controls: 0 for no effect and ±100 for the full control effect
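Fluorescent replication assay: 50 nM final substrate added after a 15 min room-temperature compound preincubation with 10 nM enzyme. Signal taken at 0 min and again at 10 min.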
Pol iota inh = qHTS for Inhibitors of Polymerase Iota; DNA polymerase iota (Homo sapiens), Q9UNA4; Pol iota fluorescent replication assay, 10 min; Potency, µM (highest dose often 115 µM), for inactives: top-dose activity, negative = inhibition, most hits filed as inhibitors; actives 1% (n = 390,000)
Target sequence (Q9UNA4 whole entry, looked up): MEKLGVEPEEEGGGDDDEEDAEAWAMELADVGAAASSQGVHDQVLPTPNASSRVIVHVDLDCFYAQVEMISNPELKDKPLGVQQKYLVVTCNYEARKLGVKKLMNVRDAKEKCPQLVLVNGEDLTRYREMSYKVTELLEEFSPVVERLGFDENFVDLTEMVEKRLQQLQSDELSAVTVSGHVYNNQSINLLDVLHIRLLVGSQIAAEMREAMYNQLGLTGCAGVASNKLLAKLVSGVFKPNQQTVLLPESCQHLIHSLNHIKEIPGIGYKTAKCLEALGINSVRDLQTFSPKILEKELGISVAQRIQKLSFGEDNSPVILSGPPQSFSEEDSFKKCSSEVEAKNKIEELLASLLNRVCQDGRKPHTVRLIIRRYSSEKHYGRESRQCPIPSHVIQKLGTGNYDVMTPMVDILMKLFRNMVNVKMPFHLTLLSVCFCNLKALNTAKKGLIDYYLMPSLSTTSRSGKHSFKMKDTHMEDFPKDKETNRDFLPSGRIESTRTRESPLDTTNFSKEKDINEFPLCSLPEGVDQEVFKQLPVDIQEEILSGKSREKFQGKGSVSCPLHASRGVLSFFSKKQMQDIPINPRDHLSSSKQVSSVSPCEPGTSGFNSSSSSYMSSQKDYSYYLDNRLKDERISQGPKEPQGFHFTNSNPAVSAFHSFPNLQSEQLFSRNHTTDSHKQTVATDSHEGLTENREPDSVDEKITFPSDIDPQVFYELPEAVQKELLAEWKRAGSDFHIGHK
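Pol iota at 10 nM preincubated 15 min with compounds at room temperature; reaction started with fluorescent substrate, 50 nM final. Fluorescence read kinetically at 0 and 10 min; buffer-only wells as negative control.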
An asterisk follows results filed as active; ? = inconclusive; . = not tested or not shown; [ ] = another dose, or the depositor's remark. Calls follow the shape of the dose curve; as a rule, active = well fitted curve in the direction sought with a large enough effect; inconclusive = small, poorly fitted or top-dose-only effect, or another doubt; inactive = no such curve, though single readings can be large; an effect the other way counts as inactive or inconclusive. Potency is read from the fitted curve at half-maximal effect.

SMILES	POLB inh	POLK inh	WRN inhibitor	FEN1 inh	Pol eta inh	Pol iota inh
COc1cccc(NS(=O)(=O)c2ccc3[nH]cc(C(=O)NC(C)c4ccccc4)c(=O)c3c2)c1 (configuration not stated)	40µM*	?	.	2%	?	89µM*
CCCCCCCNC1=CC(=O)CC(c2ccco2)C1 (configuration not stated)	11µM*	-25%	-27%	-17%	-24%	?
CC(=O)[C@]1(O)Cc2c(O)c3c(c(O)c2[C@@H](O[C@H]2C[C@H](N)[C@H](O)[C@H](C)O2)C1)C(=O)c1c(O)cccc1C3=O	.	10µM*	.	.	.	.
COc1ccc(-c2cn3nc(SCC(=O)Nc4cc(C)cc(C)c4)ccc3n2)cc1	24%	-7%[60.1 µM]	.	-14%	-21%	6%
COc1cccc(NC(=O)CSc2nnc3c(n2)[nH]c2ccc(C)cc23)c1	11%	-4%	-3%	-2%	-9%	7%
COc1ccc(C=C2C(=O)c3ccccc3C2=O)cc1O	-5%	-8%	-21%	?	-30%	18µM*
Cn1cc(/C=N/NC(=O)c2cc3cc(Br)ccc3o2)c2ccccc21	-5%	-4%	-6%	6%	-13%	-23%[58.9 µM]
CN(C)c1ccc(/C=C(\C#N)C(=O)Nc2nc3c(s2)CCN(Cc2ccccc2)C3)cc1	10%	-3%	-26%	?	?	20µM*
Cc1ccc(-n2ncc3c(N4CCC(C)CC4)ncnc32)cc1C	19%	-7%[60.1 µM]	.	-6%	-16%	23%
O=C1c2ccccc2C(=O)N1OS(=O)(=O)c1ccc(F)cc1	30%	-8%	3%	-3%	-7%	-16%
CC(=O)N(C)c1ccc(/C=C2\C=Cc3ccccc32)cc1	.	2%	.	-20%	.	-5%
Cc1c(C(=O)OC(C)C)sc(NC(=O)C2c3ccccc3Oc3ccccc32)c1C(=O)OC(C)C	?	?	.	-11%	-15%	89µM*
CC(C)N=c1scc(-c2cccs2)n1/N=C/c1ccc(O)c(O)c1O	2.2µM*	?	?	-19%	?	?
CCc1cccc(CC)c1-n1c(SCC(=O)N2CCCc3ccccc32)nc(O)cc1=O	.	45µM*	-16%	-23%	-16%	?
NS(=O)(=O)c1ccc(NC(=S)NC(=O)c2ccc(Br)o2)cc1	?	-11%	9%[57.1 µM]	6%	-2%	63%
Cc1oc2cc3oc(=O)c(CCC(=O)NCCC(=O)O)c(C)c3cc2c1C	1%	-4%	-10%	6%	56µM*	3%
COc1cc(-c2oc3cc(O)cc(O)c3c(=O)c2O[C@@H]2O[C@H](CO)[C@@H](O)[C@H](O)[C@H]2O)ccc1O	.	6%[60.1 µM]	.	.	.	.
CC1=NOC(=O)/C1=C/c1ccc(O)cc1	-28%	-2%	?	8%	-16%	?
O=C(C[n+]1ccncc1)c1cccc2ccccc12	.	-14%	.	-16%	.	-3%
CCC(C)c1cc([N+](=O)[O-])cc([N+](=O)[O-])c1OC(=O)OC(C)C (configuration not stated)	.	2%[60.1 µM]	.	.	.	.
CCOc1ccc(NC(=O)CN(C)C(=O)Cc2c(C)nc3ccccc3c2C)cc1OCC	22µM*	-18%	-28%	-1%	?	-18%
CCc1ccc(NC2=NC(C(=O)c3ccccc3)CC(=O)N2)cc1 (configuration not stated)	?	-7%	1%	0%	-2%	13%
CC(C)COC(=O)c1cc(-c2ccc(/C=N/n3cnnc3)o2)ccc1Cl	?	-28%	-4%	-7%	3%	25%
c1cc(-c2cnn3cc(-c4ccc(OCCN5CCCCC5)cc4)cnc23)ccn1	.	-11%[12 µM]	.	.	.	.
Cc1ccccc1C(=O)Nc1ccc(C(=O)N/N=C/c2ccc(F)cc2)cc1	40µM*	-13%	-16%	-5%	4%	-6%
SMILES	POLB inh	POLK inh	WRN inhibitor	FEN1 inh	Pol eta inh	Pol iota inh
O=S(=O)(c1cc(Br)c(Br)s1)N1CCN(c2ccccc2)CC1	?	-9%[60.1 µM]	.	9%	-20%	15%
CCOC(=O)c1cc(-c2ccc(C)cc2)nn1Cc1ccccc1	0%	4%	.	-7%	-15%	-2%
COc1cccc2cc(/C(C)=N/Nc3nc(-c4cc(C)ccc4C)cs3)c(=O)oc12	40µM*	-8%	?	25%	50µM*	-15%
CC1(C)CC(=O)C2=C(C1)c1c(ccc3ccccc13)NC2c1ccc(OCC(=O)O)cc1 (configuration not stated)	45µM*	?	-2%	-9%	-15%	-5%
COc1ccccc1COc1ccc2c(C)c(CCC(=O)O)c(=O)oc2c1C	13%	7%	-6%	-11%	-23%	176%
COc1cc(-c2noc(-c3ccc(NCc4ccccc4)c([N+](=O)[O-])c3)n2)cc(OC)c1OC	45µM*	-15%	.	4%	-16%	-8%
Cc1c(C)c2ccc(OCC(=O)Nc3ccc(S(N)(=O)=O)cc3)c(C)c2oc1=O	32µM*	?	-14%[57.1 µM]	?	?	?
Cc1ccc(NC(=O)C2CCCN2S(=O)(=O)c2ccc3nc(-c4ccccc4)[nH]c3c2)cc1F (configuration not stated)	?	?	.	-8%	79µM*	?
COc1ccc(CCn2c(=N)c(C(=O)NCc3ccco3)cc3c(=O)n4ccccc4nc32)cc1OC	.	?	-22%	-21%	45µM*	16µM*
CCCCCCCCCC[N+](C)(C)CC/C=C1/c2ccccc2Sc2ccc(Cl)cc21	40µM*	-2%	-12%	?	-17%	56%
COc1ccc2c(c1)c(C(=O)CN(C)C)c(C)n2C	.	-28%	.	-27%	.	6%
COCCn1c(=O)c(-c2ccc(Cl)cc2)nc2cnc(Oc3cccc(Cl)c3)nc21	.	-6%[60.1 µM]	.	.	.	.
O=C(c1ccc2c(=O)n(CCc3ccccc3)c(=O)[nH]c2c1)N1CCN(C(=O)c2ccco2)CC1	.	-10%	.	11%	.	0%
CCc1cccc(NC(=O)c2ccc(CNS(=O)(=O)c3ccc4c(c3)C(C)(C)C(=O)N4C)cc2)c1	33%	-2%	.	-1%	-7%	-11%
O=C(COc1ccccc1[N+](=O)[O-])OCC(=O)c1ccc(Br)s1	.	-21%	-5%[11.6 µM]	-7%	79µM*	-19%
CCCCC1=CC2=C(c3ccco3)C(=O)C(C)(OC(=O)c3ccc(OC)cc3)C(=O)C2=CN1CCCCO (configuration not stated)	21%	-23%	-12%	1%	6%	?
CCOC(=O)N1C(COCc2ccccc2)C=CCS1(=O)=O (configuration not stated)	.	7%	.	1%	.	0%
O=C(O)c1ccc(COc2ccc3ccccc3c2)o1	7%	4%	1%	18%	1%	?
COCc1cc(O)c(O)c(O)c1-c1c(COC)cc(O)c(O)c1O	.	0.21µM*	.	1.6µM*	.	2.8µM*
CCc1nnc(NC(=O)CSc2nc3c([nH]c4ccccc43)c(=O)n2-c2ccc(Cl)cc2)s1	-1%	-2%[60.1 µM]	.	-2%	-13%	13%
CC(/C=N/Nc1ccc2nncn2n1)=C\c1ccccc1	?	-5%	-4%[11.6 µM]	?	79µM*	-4%

Source: PubChem BioAssay
